Autofluor counter: flagged as autofluorescent in microsphere protease counterscreen; compound autofluorescence counterscreen, microsphere flow cytometry; active compounds read high; fluorescence intensity (test concentration not listed); 3.1% of 360,000 active; AID 624483; in the data active = fluorescence intensity above about 16000; inconclusive = no clear call, values can overlap the other calls
BoNT-A LC inh2: BoNT A light chain protease inhibition; multiplex microsphere protease substrate cleavage, flow cytometry; inhibition, % at 10 µM; 0.17% of 360,000 active; AID 588499; note: plate controls were buffer without enzyme for full effect and enzyme alone for no effect
BoNT-F LC inh: blocks Botulinum neurotoxin F light chain protease; inhibition, % at 10 µM; Multiplex microsphere protease cleavage assay, flow cytometry; 0.22% of 360,000 active; in the data active = inhibition above about 35%, passing the limit was not always enough; inconclusive = no clear call, values can overlap the other calls; note: plate controls were buffer without enzyme for full effect and enzyme alone for no effect
Anthrax LF inh2: blocks Bacillus anthracis lethal factor protease; P15917; multiplex microsphere protease cleavage assay, LF; inhibition, % at 10 µM; 0.12% of 360,000 active; AID 588501; note: plate controls were buffer without enzyme for full effect and enzyme alone for no effect
Target sequence (P15917 whole entry, looked up): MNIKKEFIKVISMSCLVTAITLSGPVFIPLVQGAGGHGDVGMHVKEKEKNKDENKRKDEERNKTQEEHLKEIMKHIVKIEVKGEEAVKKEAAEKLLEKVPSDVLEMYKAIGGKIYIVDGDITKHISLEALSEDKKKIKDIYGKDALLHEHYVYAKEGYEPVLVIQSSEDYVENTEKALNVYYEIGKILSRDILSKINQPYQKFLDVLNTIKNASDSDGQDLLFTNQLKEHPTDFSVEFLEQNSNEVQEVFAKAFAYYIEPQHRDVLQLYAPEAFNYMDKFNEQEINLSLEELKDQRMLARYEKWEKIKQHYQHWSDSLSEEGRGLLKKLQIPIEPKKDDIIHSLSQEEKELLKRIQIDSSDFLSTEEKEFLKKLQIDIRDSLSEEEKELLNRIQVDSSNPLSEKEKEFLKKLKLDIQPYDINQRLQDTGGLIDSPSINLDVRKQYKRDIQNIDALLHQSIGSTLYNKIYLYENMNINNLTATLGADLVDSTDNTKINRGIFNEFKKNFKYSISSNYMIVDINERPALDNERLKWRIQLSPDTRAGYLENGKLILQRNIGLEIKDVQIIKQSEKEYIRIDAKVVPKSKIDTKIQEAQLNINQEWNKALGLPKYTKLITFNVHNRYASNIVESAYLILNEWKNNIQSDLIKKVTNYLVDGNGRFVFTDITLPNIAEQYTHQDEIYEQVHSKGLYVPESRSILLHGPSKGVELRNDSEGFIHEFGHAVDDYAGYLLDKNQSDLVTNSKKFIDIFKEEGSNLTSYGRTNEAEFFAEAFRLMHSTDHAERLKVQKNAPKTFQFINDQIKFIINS
TcdB GH inh: TcdB glycohydrolase inhibition; P18177; TcdB glycohydrolase enzymatic assay, plate reader; inhibition, % at 9.99 µM; 0.24% of 350,000 active; in the data active = inhibition above about 10%
* marks the source's active call; other numbers are inactive results; ? = inconclusive; / = not tested or not shown; ! = not confirmed by another sample. This excerpt belongs to a sample that is enriched for hits. Cut-off read from the data, not from the text of the source, unless noted: active = inhibition above about 30%; inconclusive = no clear call, values can overlap the other calls; inactive = below that.

SMILES	Autofluor counter	BoNT-A LC inh2	BoNT-F LC inh	Anthrax LF inh2	TcdB GH inh
COc1ccccc1C(=O)Nc1c(C)n(C)n(-c2ccccc2)c1=O	22949*	-1.1	-1.0	0.1	/
CCOC(=O)c1c(CN2CCOCC2)n(C)c2cc(Br)c(O)c(CN(C)C)c12	21896*!	?	-2.6	-0.9	-2.7
Cc1cc(CC(C)C)n(-c2nc3ccccc3c(=O)n2OCC(N)=O)n1	4378	0.3	?	-4.4	/
C[C@H]1CN([C@@H](C)CO)C(=O)Cc2cc(NC(=O)Cc3ccccc3)ccc2O[C@H]1CN(C)CC1CC1	/	/	/	/	-0.3
CCN(C[C@H]1N[C@H](CO)[C@H]1c1ccc(C2=CCCC2)cc1)C(=O)c1ccncc1	/	/	/	/	-1.0
C/C=C/c1ccc([C@H]2[C@@H](CO)N(C(=O)C3CCCC3)C23CN(C(=O)NC(C)C)C3)cc1	/	/	/	/	-0.3
O=C(CC(c1ccco1)S(=O)(=O)c1ccccc1)c1ccc(F)cc1 (stereo unspecified)	22035*	2.7	3.6	-3.8	/
O=C(NC(Cc1ccccc1)C(=O)O)c1ccc(S(=O)(=O)N2CCCC2)cc1 (stereo unspecified)	10284	1.6	8.5	0.1	/
O=C(C[C@@H]1CC[C@H](NS(=O)(=O)c2ccc(F)cc2)[C@H](CO)O1)N1CCC(Cc2ccccc2)CC1	/	/	/	/	-0.7
COc1ccc(OCCOC(=O)c2cccc(-n3cnnn3)c2)cc1	20878*	-1.0	-3.2	-0.5	/
COc1ccc(-c2cc(=O)oc3cc4occ(C)c4cc23)cc1	22808*	1.0	1.2	-2.1	/
CCN(CC)CCCN1C(=O)C(O)=C(C(=O)c2sc(C)nc2C)C1c1ccco1 (stereo unspecified)	19534*	10.2	12.8	-2.7	/
COc1ccccc1N1CCN(C(=O)CSc2ncccc2-c2nc3ccccc3[nH]2)CC1	21668*	3.9	-0.8	5.2	/
COC(=O)c1cc(NC(=O)CC2NC3CCCCC3NC2=O)cc(C(=O)OC)c1 (stereo unspecified)	22818*	1.2	-1.7	-8.8	/
CC(C)CC#Cc1cnc2c(c1)C(=O)N([C@H](C)CO)C[C@@H](C)[C@H](CN(C)C(=O)Cc1ccncc1)O2	/	/	/	/	-0.8
O=C(Nc1ccc(Cl)cc1)c1csc(-c2ccccc2)n1	16593*	-0.9	-3.4	-3.6	/
O=C1c2cccc3c([N+](=O)[O-])ccc(c23)C(=O)N1c1ccc(Cl)cn1	20167*	-0.5	-2.4	1.3	/
CCOCCCNC(=O)C1c2ccccc2C(=O)N2CCc3ccccc3C12 (stereo unspecified)	16166*	0.9	0.5	-1.6	/
CC(=O)Oc1ccc(NC(=O)C2CCCCC2)c(C(=O)O)c1	20737*	4.9	4.2	-3.3	/
C[C@@H]1CN([C@H](C)CO)C(=O)c2cc(C#CC3CCCC3)cnc2O[C@@H]1CN(C)C(=O)C1CC1	/	/	/	/	1.3
COc1ccc(S(=O)(=O)Nc2ccc3c(c2)CC(=O)N([C@H](C)CO)C[C@H](C)[C@@H](CN(C)S(=O)(=O)c2ccc(Cl)cc2)O3)cc1	/	/	/	/	4.7
Cc1cc(Cl)ccc1NNC(=O)c1c(C)noc1C	3972	-5.7	?	-15.9	-3.9
CCn1c(SCc2nc3ccccc3[nH]2)nnc1-c1cccnc1	24875*	?	-4.6	-3.5	/
COc1ccc(NC(=O)N(C)C[C@@H]2OCCCC[C@@H](C)Oc3ccc(NC(=O)CCC(F)(F)F)cc3C(=O)N([C@H](C)CO)C[C@@H]2C)cc1	/	/	/	/	0.5
O=C(C[C@H]1CC[C@@H]2[C@H](COC[C@H](O)CN2C(=O)Cc2ccccc2)O1)NC1CCC1	/	/	/	/	-8.4
SMILES	Autofluor counter	BoNT-A LC inh2	BoNT-F LC inh	Anthrax LF inh2	TcdB GH inh
COc1ccc(NS(=O)(=O)c2ccc(N3C(=O)CCC3=O)cc2)cc1	24859*	-3.9	-4.2	-2.1	/
CC(C)CC#Cc1cnc2c(c1)C(=O)N([C@H](C)CO)C[C@@H](C)[C@@H](CN(C)Cc1ccccn1)O2	/	/	/	/	-1.1
O=C(Cc1cccs1)N1CCN(c2nc(-c3ccc(Cl)cc3)cs2)CC1	21233*	?	-1.8	-3.5	1.3
O=C1N=C(N2CCOCC2)SC1=C1CCCCC1	20921*	1.3	4.1	-1.4	/
COc1ccc(N2C(=O)c3ccccc3NC23CCCCC3)cc1	7732	-0.1	6.7	0.9	0.6
Cc1oc(CSCCSCc2cc(C(=O)O)c(C)o2)cc1C(=O)O	3514	2.9	?	-5.5	-5.2
CC(C)(C)NC(=O)CN(Cc1cccs1)C(=O)C1COc2ccccc2O1 (stereo unspecified)	23568*	-0.7	-1.3	0.1	/
O=S(=O)(c1ccc(F)cc1)N1CCN(Cc2nnc(-c3ccccc3)o2)CC1	/	/	/	/	0.7
COc1ccc(OC)c(NC(=O)Nc2cccc(Cn3cccn3)c2)c1	21355*	-1.4	-2.1	-2.2	/
Oc1ccc(C(=S)N2CCCCC2)cc1Cl	24104*	-1.6	-5.8	-1.9	/
CC(NC(=O)COC(=O)c1cn(-c2ccccc2)nc1-c1cccs1)c1ccccc1 (stereo unspecified)	18189*	6.6	5.1	-10.4	/
O=C(c1ccc(Cl)cc1)N(Cc1ccc(Br)cc1)N1C(=O)CCC1=O	4462	0.1	-6.4	-3.9	0.8
C=CCn1c(SCC(=O)Nc2ccc(F)cc2F)nnc1-c1cnccn1	6030	-0.7	8.4	-0.7	1.3
COCCCn1c(N)c(C(=O)Nc2ccccc2)c2nc3ccccc3nc21	3998	-4.0	?	1.5	0.6
O=C(c1ccc(F)cc1)c1c[nH]c(C(=O)NCCCN2CCOCC2)c1	5926	-0.2	-13.2	-1.9	/
c1ccc(COc2cccc(CN3CCCCC3)c2)cc1	3051	-1.0	-10.4	-3.7	0.6
CC=Cc1ccc2n(c1=O)C[C@@H]1[C@@H](CO)[C@H](C(=O)NCc3ccccn3)N(CC3CC3)[C@H]21 (mixture of isomers)	/	/	/	/	0.3
OCC(CO)(CO)N=Cc1c(O)ccc2ccccc12	16546*	0.3	2.1	0.1	/
O=C(Nc1ccncc1)c1ccc(Cl)c(S(=O)(=O)N2CCCCC2)c1	?	5.4	15.5	1.1	1.8
O=C1c2cccc3c([N+](=O)[O-])ccc(c23)C(=O)N1c1nccs1	23502*	0.3	-0.8	-1.6	/
C[C@H](CO)N1C[C@H](C)[C@H](CN(C)C(=O)Cc2cccnc2)Oc2cc(C3=CCCCC3)ccc2S1(=O)=O	/	/	/	/	-0.4
O=C(c1ccccc1Br)N1CCCC(c2nc(-c3cccs3)no2)C1 (stereo unspecified)	4535	0.6	-0.2	1.6	1.1
C[C@@H]1CN([C@@H](C)CO)C(=O)Cc2cc(NC(=O)Nc3ccc(F)cc3)ccc2O[C@H]1CN(C)Cc1ccccc1	/	/	/	/	1.2
CO[C@H]1CN(C)C(=O)c2cc(NC(=O)c3ccc(F)cc3)ccc2OC[C@@H](C)N(C(C)=O)C[C@H]1C	/	/	/	/	1.0
CC(C(=O)c1ccc(Br)cc1)[n+]1cccc(NC(=O)c2ccccc2)c1 (stereo unspecified)	2596	0.0	4.5	0.3	0.7
CCc1cc2c(SCC(=O)c3ccccc3)ncnc2s1	3179	-0.6	-14.1	-4.9	/
CCOC(=O)c1c(NC(=O)C(Sc2ccccc2)c2ccccc2)sc(C(N)=O)c1C (stereo unspecified)	23438*	-1.0	-0.5	1.2	/
CO[C@H]1CN(C)C(=O)c2ccc(NC(=O)C3CCCCC3)cc2OC[C@H](C)N(Cc2nccs2)C[C@@H]1C	/	/	/	/	-0.7
CCOC(=O)N1CCC(=NNS(=O)(=O)c2cccc([N+](=O)[O-])c2)CC1	22772*	-7.5	-8.3	-1.7	/

Compound activity: PubChem BioAssay, several laboratories
